Measured values reported in the supplement of paper PMC3545927.
The other results are listed elsewhere or left out. The true hit rate is not given.

Target: furin, P09958
Experiment: furin cleavage Z-score vs untreated control; higher = more cleavage, active = 3.5 or more, inactive = 1 or less, 8 variable residues between constant flanks
How it was run: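 Furin-free reactions served as the baseline for the cleavage Z-score, which is the log read count lowess-adjusted and scaled by median absolute deviation. Counts came from released DNA, adapter-tagged by PCR and sequenced. Purified furin had cut 8-mer peptides fused to a cDNA oligonucleotide on magnetic beads during 7.5, 15 or 30 min at 1:10 enzyme:substrate.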
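Also: purified furin at 1:10 enzyme:substrate in 50 mM HEPES pH 7.5.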

furin, P09958, sequence (P09958 whole entry): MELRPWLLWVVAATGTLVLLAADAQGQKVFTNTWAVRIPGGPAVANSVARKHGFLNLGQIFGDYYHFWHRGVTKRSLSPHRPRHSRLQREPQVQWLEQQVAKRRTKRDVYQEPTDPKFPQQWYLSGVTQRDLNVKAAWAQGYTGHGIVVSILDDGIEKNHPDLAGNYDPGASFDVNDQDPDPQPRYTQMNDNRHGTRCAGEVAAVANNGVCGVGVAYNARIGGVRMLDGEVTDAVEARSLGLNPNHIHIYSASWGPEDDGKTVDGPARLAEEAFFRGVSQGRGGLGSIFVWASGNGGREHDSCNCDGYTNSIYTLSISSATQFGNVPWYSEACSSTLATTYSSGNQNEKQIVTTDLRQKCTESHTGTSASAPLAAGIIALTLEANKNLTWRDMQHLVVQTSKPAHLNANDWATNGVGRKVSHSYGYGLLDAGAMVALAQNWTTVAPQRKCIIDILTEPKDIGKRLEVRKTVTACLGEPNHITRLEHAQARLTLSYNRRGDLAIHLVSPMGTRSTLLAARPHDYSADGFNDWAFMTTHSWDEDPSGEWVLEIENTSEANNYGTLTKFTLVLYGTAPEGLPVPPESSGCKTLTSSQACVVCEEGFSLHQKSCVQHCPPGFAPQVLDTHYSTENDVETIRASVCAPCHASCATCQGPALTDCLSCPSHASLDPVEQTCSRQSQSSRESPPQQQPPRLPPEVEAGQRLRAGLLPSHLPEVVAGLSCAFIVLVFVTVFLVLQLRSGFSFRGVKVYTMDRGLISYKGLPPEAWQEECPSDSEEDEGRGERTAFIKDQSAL

Sequence | furin cleavage Z-score (7.5 min) | furin cleavage Z-score (15 min) | furin cleavage Z-score (30 min)
CACLLLLAAGAGNASASA [HC1658] | -0.897 (inactive) | -1.64 (inactive) | -0.912 (inactive)
CACDVVCCSMAGNASASA [HC2120] | -0.0436 (inactive) | -0.677 (inactive) | -0.296 (inactive)
CATTPCSGSNAGNASASA [HC1941] | -1.17 (inactive) | -0.013 (inactive) | -0.852 (inactive)
CAMSTNPKPQAGNASASA [HC161] | 0.554 (inactive) | -0.264 (inactive) | -0.709 (inactive)
CAELSPLLLTAGNASASA [HC491] | -1.56 (inactive) | -0.594 (inactive) | 0.347 (inactive)
CASEPCSAHLAGNASASA [HC2492] | -0.366 (inactive) | -0.474 (inactive) | -0.0579 (inactive)
CARKTRFIIHAGNASASA [FS-2426] | 0.0934 (inactive) | -2.08 (inactive) | 0.575 (inactive)
CARKRRETSQAGNASASA [FS-2347] | 13.9 (active) | 14.9 (active) | 10.1 (active)
CAVHKRSAERAGNASASA [FS-2854] | 2.95 | 4.06 (active) | 5.25 (active)
CARRARHPGQAGNASASA [FS-2448] | 0.222 (inactive) | -1.48 (inactive) | -0.313 (inactive)
CARKRRNTIHAGNASASA [FS-2567] | 9.29 (active) | 10.7 (active) | 9.63 (active)
CARKRRQTGQAGNASASA [FS-2701] | 9.83 (active) | 11.9 (active) | 7.6 (active)
CARDSRSSERAGNASASA [FS-2654] | -1.62 (inactive) | -0.417 (inactive) | -0.301 (inactive)
CAKLTPIAAAAGNASASA [HC1638] | -0.902 (inactive) | 0.513 (inactive) | -0.874 (inactive)
CARKRRDVMQAGNASASA [FS-1905] | 8.11 (active) | 9.14 (active) | 9.14 (active)
CASNCRHERDAGNASASA [FS-722] | 1.11 | 0.623 (inactive) | 1.08
CAGWSRARRDAGNASASA [FS-334] | 9.99 (active) | 12.4 (active) | 9.61 (active)
CAENLRKRRDAGNASASA [FS-585] | 13.3 (active) | 14.1 (active) | 10.9 (active)
CARPRRPNGDAGNASASA [FS-1913] | -0.861 (inactive) | -0.812 (inactive) | 0.059 (inactive)
CAGAERKMRDAGNASASA [FS-653] | 2.56 | 3.75 (active) | 3.61 (active)
CARPRRARRDAGNASASA [FS-289] | 10.4 (active) | 10.6 (active) | 7.54 (active)
CAENKVVILDAGNASASA [HC1284] | -1.51 (inactive) | 0.132 (inactive) | -0.906 (inactive)
CAGVVTSTWVAGNASASA [HC2156] | 0.312 (inactive) | -0.173 (inactive) | -0.545 (inactive)
CAPSGCPPDSAGNASASA [HC1347] | 0.626 (inactive) | 0.736 (inactive) | -1.37 (inactive)

Sequence | furin cleavage Z-score (7.5 min) | furin cleavage Z-score (15 min) | furin cleavage Z-score (30 min)
CAACQRQKKVAGNASASA [HC1393] | 0.424 (inactive) | -0.843 (inactive) | -0.382 (inactive)
CAEVDVQARDAGNASASA [FS-1628] | -1.25 (inactive) | 0.00773 (inactive) | -1.04 (inactive)
CAKVHRQRRDAGNASASA [FS-48] | 6.48 (active) | 5.35 (active) | 4.45 (active)
CALLTRARRDAGNASASA [FS-1362] | 10.7 (active) | 11.2 (active) | 8.73 (active)
CARPERGARGAGNASASA [FS-2737] | -0.85 (inactive) | 0.79 (inactive) | 0.188 (inactive)
CALLLFAGVDAGNASASA [HC348] | -0.657 (inactive) | -0.224 (inactive) | -1.23 (inactive)
CARPMRPVGHAGNASASA [FS-2739] | -0.34 (inactive) | -0.708 (inactive) | 1.89
CALLTRIPGFAGNASASA [FS-3146] | -0.34 (inactive) | 0.0643 (inactive) | -0.495 (inactive)
CARPERGPRGAGNASASA [FS-1264] | 1.01 | 0.671 (inactive) | 1.51
CARPVRDCDDAGNASASA [FS-3028] | 0.136 (inactive) | 1.92 | 1.99
CARPERYRRHAGNASASA [FS-491] | 12.7 (active) | 14.8 (active) | 11.1 (active)
CARPERKRRDAGNASASA [FS-1066] | 14.3 (active) | 14.2 (active) | 10.6 (active)
CATTPCSGEWAGNASASA [HC1912] | -1.69 (inactive) | -0.859 (inactive) | 0.0519 (inactive)
CAMVCCSMSYAGNASASA [HC1986] | 0.714 (inactive) | 1.46 | 0.242 (inactive)
CAIICDECHSAGNASASA [HC817] | -0.464 (inactive) | -1.69 (inactive) | -0.782 (inactive)
CAKDSRCDRDAGNASASA [FS-544] | -1.48 (inactive) | -1.29 (inactive) | 0.34 (inactive)
CAKSRRARRDAGNASASA [FS-1597] | 7.96 (active) | 9.22 (active) | 7.04 (active)
CAQLAAPGAAAGNASASA [HC1070] | -0.00694 (inactive) | -2.1 (inactive) | -1.59 (inactive)
CARKFRDLLKAGNASASA [FS-1724] | -0.828 (inactive) | -1.86 (inactive) | 0.751 (inactive)
CARPDRPVLKAGNASASA [FS-2436] | -0.645 (inactive) | -0.376 (inactive) | -0.377 (inactive)
CAALDTEVAAAGNASASA [HC565] | 1.05 | 0.0294 (inactive) | -0.123 (inactive)
CARMARNVLKAGNASASA [FS-2281] | 2.27 | 2.22 | 4.88 (active)
CARMAREVAAAGNASASA [FS-1909] | 6.15 (active) | 4.78 (active) | 6.63 (active)
